# Compounds with a hit are over-represented: about 19% of the library has one in this group of screens.
# IL-1B inflam inh – qHTS for Inhibitors of Inflammasome Signaling: IL-1-beta AlphaLISA Primary Screen | THP-1 LPS/ATP IL-1B secretion, AlphaLISA, 16 h; active compounds read low | activity change, % at 57.5 µM | actives 4.7% (n = 360,000) | AID 743279, 2014; in the data active = activity change below about -50%; inconclusive = mostly about -30% to -49%
#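 THP-1 cells pretreated 1 hr with compounds (up to 57.5 uM final), then stimulated with LPS (250 ng/mL final) plus ATP (1.25 mM final); secreted IL-1B measured by AlphaLISA after 16 hr, decreased signal indicating inhibition.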
# TDP1 cell CPT – qHTS for Inhibitors of human tyrosyl-DNA phosphodiesterase 1 (TDP1): qHTS in cells in presence of CPT. chicken DT40 Tdp1-/-;hTDP1 cells + 20 nM CPT, ATP luminescence, 48 h. Potency, µM (doses to about 46.2 µM), for inactives: at the highest dose activity change, negative = growth inhibition, actives largely listed as inhibitors. actives 12% (n = 420,000). AID 686979, 2013; note: potency is the fitted concentration of half-maximal effect; nearly all actives have a fitted effect of over 55% in size
#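 Cell growth measured by CellTiter-Glo luminescence after a minimum 48 h, 37 C compound exposure with 20 nM CPT in Tdp1-knockout DT40 cells stably expressing hTDP1, seeded 400/well; qHTS titration format.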
# TDP1 cell noCPT – qHTS for Inhibitors of human tyrosyl-DNA phosphodiesterase 1 (TDP1): qHTS in cells in absence of CPT | DT40 Tdp1-/- hTDP1 cells, no CPT, ATP luminescence, 48 h | Potency, µM (doses to about 46.2 µM), for inactives: at the top dose activity change, negative = growth inhibition, most hits filed as inhibitors | actives 15% (n = 420,000); note: potency is the fitted concentration of half-maximal effect; nearly all actives have a fitted effect of over 55% in size
#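 Compound effects on proliferation are scored in DT40 Tdp1-/-;hTDP1 cells in the absence of CPT. ATP levels (CellTiter-Glo luminescence) are recorded after a ≥48 hr, 37 °C incubation.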
# HT1080 IDH1KD tx – qHTS for induction of synthetic lethality in tumor cells producing 2HG: qHTS for the HT-1080-IDH1KD cell line | HT-1080 IDH1 knockdown viability, ATP luminescence, 48 h | Potency, µM (doses to about 46.1 µM), inactives show top-dose activity, negative = toxicity, usual class: cytotoxic | actives 2% (n = 360,000) | AID 686971, 2013;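 note: potency is the fitted concentration of half-maximal effect; 0% = DMSO wells and -100% = cell-free medium wells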
#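 HT-1080-IDH1KD cells (IDH1 knocked down), 750/well in RPMI with 5% FBS, treated with compound 48 h at 37 degrees C. Viability by CellTiter-Glo luminescence, normalised to DMSO and no-cell wells; concentration-response curves classed.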
# HT1080-NT tox – qHTS for induction of synthetic lethality in tumor cells producing 2HG: qHTS for the HT-1080-NT fibrosarcoma cell line; HT-1080-NT fibrosarcoma viability, CellTiter-Glo ATP luminescence, 48 h; Potency, µM (series often up to 46.1 µM), for the others: at the highest dose activity, negative = less viability, hits mostly cytotoxic; actives 1.6% (n = 360,000); AID 686970, 2013;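 note: NT is the 2HG producing partner of a matched IDH1 knockdown line; potency is the fitted concentration of half-maximal effect; 0% = DMSO-treated cells and -100% = media-only wells without cells; nearly all actives have a fitted effect of over 55% in size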
#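 A 48-hour cytotoxicity screen used HT-1080-NT cells plated 2 hours before compound delivery. ATP-based CellTiter-Glo luminescence measured viability, normalized to DMSO and no-cell controls.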
# uPA generation – qHTS for Inhibitors of Cell Surface uPA Generation; cell surface uPA generation assay, qHTS; Potency, µM (titrated, usually from 38.3 µM), for inactives: top-dose activity change, negative = inhibition, usual class: inhibitors; actives 0.31% (n = 330,000); active = well fitted inhibition curve with a large enough effect; inconclusive = small, poorly fitted or top-dose-only effect; inactive = no such curve, though single readings can be large or run the other way; tested in mouse RAW 264.7 cells; note: potency is the fitted concentration of half-maximal effect; nearly all actives have a fitted effect of over 55% in size
# Numbers without * were called inactive; ? = inconclusive; . = no result shown; ! = not active in a repeat; [ ] = dose if it differs, or a comment. Unless noted, calls come from the whole dose curve; as a rule, active = well fitted curve in the direction sought with a large enough effect; inconclusive = small, poorly fitted or top-dose-only effect, or another doubt; inactive = no such curve, though single readings can be large; an effect the other way counts as inactive or inconclusive. Unless noted, % is set by controls: 0 for no effect and ±100 for the full control effect.
SMILES,IL-1B inflam inh,TDP1 cell CPT,TDP1 cell noCPT,HT1080 IDH1KD tx,HT1080-NT tox,uPA generation
Cc1cc(Br)ccc1NC(=O)CSc1c2c(nc3ccccc13)CCC2,.,15µM*,12µM*,.,.,.
CCC(CC)C(=O)Nc1ccc2nc(SCC(=O)N3CCc4ccccc43)sc2c1,.,4.6µM*,5.2µM*,.,.,.
OCCNCc1c(OCc2ccc(Cl)cc2)ccc2ccccc12,.,18µM*,23µM*,?,23µM*,-8%
CCN(CC)CCOc1ccc(/C(=C(\Cl)c2ccccc2)c2ccccc2)cc1,-15,?,15µM*!,15µM*,4.6µM*,13%
CCS(=O)(=O)N1CCc2cc(C(=O)NCc3ccccc3OC)ccc21,.,-9%,?,.,.,.
COC(=O)C12CC3CC(C1)CC(n1cnc(Cl)n1)(C3)C2,8,?,-16%,4%,1%,-4%
O=C(Cn1cncn1)c1ccc(F)cc1F,6,-15%,3%,12%,15%,1%
CC(=O)c1c(C)[nH]c(C(=O)OCCOc2ccccc2)c1C,18,?,9.2µM*,?,1%,-3%
CCN1CCSc2ccc(C(=O)NCc3ccc(OC(C)C)cc3)cc21,-7,?,?,-6%,7%,22%
COc1cc(C)c(C(=O)Oc2cc(C)c(C(=O)O)c(O)c2C)c(O)c1C,26,?,?,4%,-1%,?
COc1ccc(OCCOc2ccc(N(C)S(=O)(=O)c3ccccc3)cc2)cc1,-25,?,?,0%,-2%,-2%
CCCCn1c(C)csc1=Nc1cccnc1,-14,?,?,0%,6%,-4%
O=c1c2sc3nc(N4CCOCC4)c4c(c3c2ncn1C(c1ccccc1)c1ccccc1)CCCC4,28,?,?,11%,0%,-4%
O=C(N/N=C/C=C\c1ccccc1[N+](=O)[O-])c1cc(-c2ccccc2)nc2ccccc12,-20,23µM*,15µM*,?,-16%,-10%
CC(=O)CCC(=O)N1CCC(n2nccc2NC(=O)c2ccccc2C)CC1,16,-13%,0%,-2%,-1%,15%
COc1ccc(C(=O)N/C(=C\c2ccc3c(c2)OCO3)C(=O)N2CCOCC2)cc1,11,-17%,-14%,1%,8%,-10%
CC1=C(C(=O)OCCBr)C(c2cccc3ccccc23)NC(=O)N1 (stereo not given),18,?,?,14%,4%,4%
CC1(Cc2ccccc2OC(F)(F)F)C(=O)Nc2ccc(-c3ccsc3)cc21 (stereo not given),-17,?,18µM*,-8%,?,.
COc1cccc(-c2sc3ccc(OC)cc3c2-c2ccc(OCCN3CCOCC3)cc2)c1,-11,16µM*,?,?,-27%,15%
CN(C)CCCNC(=O)/C(=C\C=C\c1ccccc1)NC(=O)c1ccc([N+](=O)[O-])cc1,-57*,2%,?,?,-7%,1%
COc1ccc(Cl)cc1NC(=O)CN1CCC(n2nnc3cc(C)ccc32)CC1,9,?,23µM*,?,-16%,2%
COc1cccc(/C=N/NC(=O)c2nc(-c3ccccc3)cc(-c3ccccc3)n2)c1,?,16µM*,21µM*,-2%,-1%,11%
Cc1sc2ncnc(N3CCN(CCOc4ccc(Cl)cc4)CC3)c2c1C,-58*,2.5µM*,2.5µM*,?,?,.
CCCCCC(=O)N1C[C@H](n2cc(COC(=O)c3ccccc3)nn2)[C@@H](O)C[C@@H]1c1ccc(OC)cc1,-4,21µM*,?,-18%,?,.
Nc1c(-c2nc(-c3ccccc3Cl)no2)nnn1-c1ccccc1F,.,-3%,-17%,.,.,.
SMILES,IL-1B inflam inh,TDP1 cell CPT,TDP1 cell noCPT,HT1080 IDH1KD tx,HT1080-NT tox,uPA generation
COc1ccc(N(CC(=O)NCc2ccc3c(c2)OCO3)C(=O)c2csnn2)cc1,2,16%,-8%,4%,-1%,3%
COc1ccc(/C=C2/CCC(CN3CCOCC3)C2=O)cc1 (stereo not given),-103*,1.2µM*,1.2µM*,6.5µM*,?,-11%
Cc1ccc(NC(=O)c2sc3ncn(Cc4cccc(F)c4)c(=O)c3c2C)c(Br)c1,.,-12%,-24%,.,.,.
COc1ccc(-c2nnc(SCC(=O)Oc3cccc(C)c3C)o2)cc1,.,6%,3%,.,.,.
O=C(Cc1cccs1)N=Nc1c(O)[nH]c2ccccc12,-21,-5%,41%,8%,7%,3%
O=C(CCC(=O)NNC(=O)c1ccccc1[N+](=O)[O-])NCc1ccccc1,-8,8%,5%,15%,13%,0%
O=[N+]([O-])c1ccc(COc2ccc(CN3CCCC3)cc2)cc1,-8,16µM*,18µM*,-1%,-1%,?
COc1cccc(C(=O)/C=C/c2ccc(SC)cc2)c1,-20,?,?,?,-3%,.
O=C(NC(=S)NC1CCCCCCCCCCC1)c1cccnc1,30,?,15µM*,0%,-1%,-4%
O=C(CNc1ccc(Br)cc1)c1ccc(Br)s1,-29,-25%,-23%,-4%,-19%,1%
CC(=O)c1cccc(-c2ccc3c(c2)C(C)(Cc2ccccc2C#N)C(=O)N3)c1 (stereo not given),38,16µM*,?,-12%,-20%,.
CCOC(=O)N1CCN(c2ccnc3cc(Cl)ccc23)CC1,-15,?,15µM*,-16%,-6%,-2%
Cc1ccc(S(=O)(=O)N2CCC(CN3C(=O)c4cccc5cccc(c45)C3=O)CC2)cc1,-4,?,?,3%,6%,0%
Cn1c(=O)c2c(-c3ccccc3)n(-c3ccccc3N)cc2n(C)c1=O,31,?,?,-3%,-11%,.
O=c1oc2cc(Oc3c([N+](=O)[O-])cc(C(F)(F)F)cc3[N+](=O)[O-])ccc2c2c1CCCC2,-82*,8.2µM*,13µM*,-27%,?,2%
O=C1c2cccc3cccc(c23)C(=O)N1CC1CCN(S(=O)(=O)c2ccc(F)cc2)CC1,-7,?,12µM*,10%,?,-5%
CC1=C(c2ccc(Cl)cc2)S(=O)(=O)N=C1N1CCN(c2cccc(C)c2C)CC1,.,-19%,-30%,.,.,.
CCN(CC)CCC(=O)c1ccc(F)cc1,6,2.9µM*,2.3µM*,4%,-2%,-1%
